The source of these data is PubChem BioAssay AID1159524 (National Center for Advancing Translational Sciences (NCATS), 2015).

About 5,100 (1.2%) of roughly 410,000 compounds were called active. Not shown: some 8% with an inconclusive outcome. The sample as a whole holds a higher share of actives than the screen did. Values without a mark were called inactive. The call rests on the fitted dose curve; tested in HEK293T cells.
On the % scale 0 is the no-effect control and ±100 the full control effect; potency means the concentration at half of the fitted maximal effect.

The experiment in a line: High Throughput Screening for Foot and Mouth Disease Virus Antivirals. Further: read-out not given here; nearly all actives have a fitted effect of over 45% in size. The conditions noted are these: FMDV antiviral cell-based qHTS; series mostly up to 57.9 µM; activity change, negative = inhibition: at the top concentration.
As to `CCC(C)(C)c1ccc(OCC(=O)N(C)C)c(C(C)(C)CC)c1`, the Potency was 31.6 µM (active). With `O=C(CCS(=O)(=O)c1ccc2c(c1)NC(=O)CO2)Nc1cccc(C(F)(F)F)c1`, the “activity change, negative = inhibition” value is -28.2%. On the same count and under the same terms, as for `CCS(=O)(=O)N1CCc2cc(C(=O)N3CCN(c4ccccc4OC)CC3)ccc21`, the figure is -12.5%.

On to `O=C(Nc1cccc(F)c1)N1CC2(CCN(C(=O)c3cnccn3)CC2)C1`, for which the “activity change, negative = inhibition” value was -4.89%.

In the case of `COc1cccc(CNS(=O)(=O)c2csc(C(N)=O)c2)c1`, the “activity change, negative = inhibition” value is 22%. On the same count and under the same terms, as for `COc1cc(CCC(=O)Nc2ccncc2Cl)cc(OC)c1OC`, the figure is -24.3%. Same read-out and setting: as for `CC1O[C@@H](Oc2c(-c3ccc(O)c(O)c3)oc3cc(O)cc(O)c3c2=O)C(O)C(O)C1O` (some centres not stated), the figure is -2.06%; as for `Cc1ccc(-c2cn3c(n2)sc2cc(C(=O)NCCCc4ccccc4)ccc23)cc1`, 14.8%. The same measure, in the same setting: under `COc1ccc(C(C(=O)NC2CCCCC2)N(C(=O)CCl)c2ccccc2Cl)cc1` (configuration not stated) stands 6.66%. Take `Cn1cnc([N+](=O)[O-])c1Sc1ccccc1`: the Potency is 28.2 µM (active). Consider `CC(=O)Nc1cccc(OCC(=O)/C=C2\N(C)c3ccccc3C2(C)C)c1`, for which the Potency is 25.1 µM (active). `c1ccc(Nc2nc(N3CCOCC3)c3ccccc3n2)cc1`: the Potency is 11.2 µM (active).

Take `Cc1nnnn1/C(=C\c1ccccc1)C(=O)OCC(=O)N1CC2(C)CC1CC(C)(C)C2` (configuration not stated): the Potency is 31.6 µM (active). As to `COc1ccc2c(c1)CCc1cnc(-n3ncc(C(=O)NCCN4CCOCC4)c3C)nc1-2`, the “activity change, negative = inhibition” value is -7.65%. Same read-out and setting: as for `CCOC(=O)N1CCN(Cc2ccc3c(c2)CN(C(=O)c2cccc(-n4cccn4)c2)CCO3)CC1`, the figure is -23.1%. For the molecule `C=CCOc1ccc(/C=C2\SC(=S)N(CCC(=O)O)C2=O)cc1`, the Potency was 1 µM (active).

With `O=c1c2sccc2nc(SCc2cc(=O)n3ccccc3n2)n1-c1ccc(Br)cc1`, the “activity change, negative = inhibition” value is 0%. In the case of `O=C(CN1C(=O)c2ccccc2S1(=O)=O)N1CCc2ccccc21`, the Potency is 0.794 µM (active). In the case of `CC(=O)N1CCN(Cc2cc(=O)oc3cc(C)ccc23)CC1`, the “activity change, negative = inhibition” value was -5.75%.

Turning to `CC(=O)Nc1ccc(-c2csc(NC(=O)Nc3ccccc3)n2)cc1`, the Potency is 15.8 µM (active). `CCNC(=O)Cn1nc(C)n2c(cc3c(OC)cccc32)c1=O`: the “activity change, negative = inhibition” value is 10.3%.

With `Nc1nc2c(nc(Cl)n2C2OC(CO)C(O)C2O)c(=O)[nH]1` (configuration not stated), the “activity change, negative = inhibition” value is -6.54%.

`COCCn1c(=O)c(-c2cccc(F)c2)nc2cncnc21`: the “activity change, negative = inhibition” value is -3.82%. The same measure, in the same setting: as for `COc1cccc(-c2nc(Nc3ccncc3)c3ccccc3n2)c1`, the figure is -29.5%.

Turning to `COc1ccccc1CNC(=O)c1ccc(Cl)c(S(=O)(=O)N2CCCC2)c1`, the “activity change, negative = inhibition” value was -15.1%. The same measure, in the same setting: under `CCOC(=O)Cc1ccc(NC(=O)Nc2c[nH]c(=O)[nH]c2=O)cc1` stands -3.16%; under `COc1ccc(-c2nc3cnc(N(C)C)nc3n(Cc3cccs3)c2=O)cc1`, -1.02%. On the same count and under the same terms, under `CCCCC/C=C\CC1OC1CCCCCCCC(=O)O` (configuration not stated) stands -2.3% [at 0.463 µM]; under `CCN(CCCNC(=O)CSc1cc(=O)n(C)c2cc(Cl)ccc12)c1cccc(C)c1`, -13.6%. As for `Cc1cccc(OCCSc2nc3ccc(NC(=O)COc4ccccc4C)cc3s2)c1`, the “activity change, negative = inhibition” value was 0%. As for `COc1ccc(CNC(=O)c2c(C)cc(=O)oc2C)cc1OC`, the “activity change, negative = inhibition” value is -29.7%. On the same count and under the same terms, as for `COC(=O)c1ccc(NC(=O)CCc2c(C)nn(-c3ccc(N4CCCC4)nn3)c2C)cc1`, the figure is 8.9%. Turning to `CCOC(=O)N1CCN(C(=O)C2CCCN(c3ncnc4c3sc3cccc(F)c34)C2)CC1` (configuration not stated), the “activity change, negative = inhibition” value was -18.5%.

With `N#CC1=C(N)Oc2cc(O)ccc2C1C1CCCCC1` (configuration not stated), the “activity change, negative = inhibition” value was -23.5%. The same measure, in the same setting: as for `Cc1cccc(Cc2c(C)nc3nc(SCc4ccccc4Cl)nn3c2C)c1`, the figure is -0.876%. The same measure, in the same setting: as for `Cn1c(=O)c2c(nc(SCC(=O)Nc3ccc(F)cc3)n2Cc2ccccc2)n(C)c1=O`, the figure is 0%. Consider `O=C(Nc1cccc(F)c1)N1CC2(CCN(C(=O)c3csnn3)CC2)C1`, for which the “activity change, negative = inhibition” value was -5.25%.

For `Cc1ccc(/C(=C/CN2CCCC2)c2ccccn2)cc1`, the “activity change, negative = inhibition” value is 1.29%.

In the case of `CCCCSc1[nH]c(=O)c(C(=O)OCC)cc1C#N`, the “activity change, negative = inhibition” value was 5.15%. As to `COc1ccc(-c2cc(-c3ccc(F)cc3)nc3c2COc2ccccc2-3)cc1`, the “activity change, negative = inhibition” value is -12.8%. As to `COc1ccc(C)cc1N1C(=O)[C@@H]2C[C@H]1CN2Cc1cccc(OC)c1O`, the “activity change, negative = inhibition” value is -3.08%. On to `CCOC(=O)c1cc2c(=O)n3ccccc3nc2n(Cc2ccco2)c1=NC(=O)c1ccc(F)cc1`, for which the “activity change, negative = inhibition” value was 1.4%.

As to `CCc1ccccc1N1C(=O)CN(S(=O)(=O)CC)CC1(C)C(=O)NC1CCCCC1` (configuration not stated), the “activity change, negative = inhibition” value is 0%. For `COc1cc(=O)n2c(c1C(=O)N(C)Cc1nonc1C)CCN(C(=O)c1ccc(C)cc1C)CC2`, the “activity change, negative = inhibition” value is 3.5%. Same read-out and setting: under `COC(=O)C(c1ccccc1)N1CCCCCC1` (configuration not stated) stands -7.95%.

Turning to `Cc1cnc(CNc2ncncc2-c2ccccc2Cl)cn1`, the “activity change, negative = inhibition” value was -16.2%. The same measure, in the same setting: under `COc1ccccc1C(=O)Nc1c(C(=O)N(C)Cc2ccccc2)sc2nc(C)c(Cl)c(C)c12` stands -23%; under `Cc1ccccc1Cn1nc(C)c(NC(=O)c2cc(-c3ccc(F)cc3)on2)c1C`, -21.6%. Consider `COc1ccc(NC(=O)C(=O)NCc2ccco2)cc1`, for which the “activity change, negative = inhibition” value was 48.5%. Still for that read-out and setting: under `CC(C)C1=CC2=CC[C@H]3[C@](C)(C(=O)O)CCC[C@]3(C)C2CC1` (some centres not stated) stands -0.372%; under `CCc1ccc(NC(=O)c2cnc3c(-c4ccccc4)c(C)nn3c2C)cc1`, -13%. With `O=C(NC(c1ccc(-c2ccccc2)cc1)c1cnccn1)C1CCN(CCOc2ccc(Cl)cc2Cl)CC1` (configuration not stated), the Potency was 35.5 µM (active). With `CCOC(=O)c1scc(-c2ccccc2)c1S(=O)(=O)Nc1ccccc1F`, the Potency entry is “inactive”. Take `COc1cc2c(cc1OC)CC1(CCCCC1)N=C2`: the “activity change, negative = inhibition” value was 1.73%. Same read-out and setting: under `Cc1nc2cc(NC(=O)[C@@H]3C[C@@H](Sc4ccccn4)CN3Cc3ccccc3C)ccc2s1` stands -2.38%. The same measure, in the same setting: as for `COc1ccc(Cc2nc3ccc(C(=O)NCc4ccccc4C)cc3o2)cc1`, the figure is -13.5%; as for `CC1C(O)CC2C(C(=O)O)=CO[C@@H](O[C@H]3OC(CO)C(O)C(O)C3O)C21` (some centres not stated), -6.83%.

In the case of `O=c1ccc2c(-c3ccccc3S(=O)(=O)O)c3ccc(O)c(O)c3oc-2c1O`, the Potency is 7.08 µM (active). Turning to `Cn1c(=O)c([N+](=O)[O-])c(Oc2ccccc2)c2ccccc21`, the Potency is 28.2 µM (active). In the case of `CCOc1ccc(CNC(=O)c2cccc(Nc3nc4ccccc4n4nnnc34)c2)cc1OC`, the Potency was 7.08 µM (active).

As to `COc1ccc2[nH]cc(CCNc3cc(-c4ccccc4CN(C)C)ncn3)c2c1`, the “activity change, negative = inhibition” value was -6.42%. Same read-out and setting: as for `Cc1ccccc1-c1nc(CS(=O)(=O)CC(=O)N2CCc3ccccc3C2)c(C)o1`, the figure is -27%.
